The structures appear in SMILES notation. The whole screen tested about 360,000 compounds, of which about 25,000 (6.9%) were called active. Another 9% or so got no clear call; they are omitted. The calls are words filed in the database; no cut-off is given here. This excerpt belongs to a sample that is enriched for actives.

The target of the assay is Luciferin 4-monooxygenase (Photinus pyralis) (UniProt P08659). The assay can be described thus: qHTS profiling assay for firefly luciferase inhibitor/activator using purified enzyme and Km concentrations of substrates (counterscreen for miR-21 project). [Related pubchem assays (depositor defined):AID2288, AID2289, AID2598, AID411]. It counts as functional. (qHTS replaces the single test concentration by a dilution series.)
Luciferin 4-monooxygenase (Photinus pyralis), sequence (P08659 whole entry): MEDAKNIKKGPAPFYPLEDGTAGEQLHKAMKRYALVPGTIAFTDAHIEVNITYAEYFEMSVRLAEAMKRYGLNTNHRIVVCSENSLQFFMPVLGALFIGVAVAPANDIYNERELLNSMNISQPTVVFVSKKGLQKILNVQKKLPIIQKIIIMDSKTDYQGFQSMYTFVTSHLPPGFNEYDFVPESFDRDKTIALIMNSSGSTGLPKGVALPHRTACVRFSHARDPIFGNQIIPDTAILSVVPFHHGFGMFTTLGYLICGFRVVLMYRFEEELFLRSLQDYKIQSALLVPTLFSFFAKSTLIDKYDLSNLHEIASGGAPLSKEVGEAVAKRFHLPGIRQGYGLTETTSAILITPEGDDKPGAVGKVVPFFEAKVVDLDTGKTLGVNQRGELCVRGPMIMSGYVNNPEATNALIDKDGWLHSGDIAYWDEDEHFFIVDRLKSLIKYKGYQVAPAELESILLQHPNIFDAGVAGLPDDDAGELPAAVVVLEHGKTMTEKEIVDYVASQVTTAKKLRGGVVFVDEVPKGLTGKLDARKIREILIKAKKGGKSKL
Take `O=C(O)c1cc(-c2ccc(F)cc2F)ccc1O`: the Potency is 15.1 µM (active).

On to `O=C(NC1CCCC1)c1cc(Cl)ccc1[N+](=O)[O-]`, for which the Potency result is “inactive”.

For the molecule `Cc1ccccc1N=C(S)N(CCCN1CCOCC1)Cc1cccnc1`, the Potency entry was “inactive”.

`Cn1c(NCCN2CCOCC2)nc2c1c(=O)n(Cc1cccc(Cl)c1)c(=O)n2C`: the Potency entry is “inactive”.

The values above are taken from ChEMBL document CHEMBL1201862, “PubChem BioAssay data set” (2004).
